Screening results (PubChem)
tim23-1 inh: inhibits growth of tim23-1 mutant yeast; S. cerevisiae tim23-1 growth, BacTiter-Glo luminescence, 24 h; hit rate 1.3% among 330,000; inhibition, % at 20 µM;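 active = growth inhibition of the mutant yeast at or above 50%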;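 note: temperature-sensitive mutant grown at 25 °C; plate controls were DMSO-treated mutant yeast for no effect and medium wells lacking yeast for full effect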
NALP1 inh: inhibitors of NALP1 inflammasome in yeast. S. cerevisiae NALP1/ASC/caspase-1 growth, X-gal OD620, 72 h. hit rate 0.61% among 280,000. AID 2071. inhibition, % at 10 µM; in the data active = inhibition mostly above about 24%, no sharp cut-off; inactive = mostly below about 32%
TIM10 inh: inhibits growth of TIM10 yeast strain | hit rate 1.4% among 330,000 | inhibition, % at 10 µM | S. cerevisiae TIM10 strain growth, BacTiter-Glo luminescence, 24 h;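 active = inhibition of 40% or more at the single tested concentration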;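 note: wild-type TIM10 isogenic control strain grown at permissive 25 °C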
NLRP3 yeast inh: blocks the NALP3 inflammasome reconstituted in yeast; Yeast reconstituted NLRP3/ASC/caspase-1, beta-gal luminescence, 24 h; AID 2825; hit rate 0.39% among 330,000; inhibition, % at 10 µM;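 active = inhibition of 50% or more; inactive = inhibition below 50%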;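 note: plate controls were induced DMSO wells for no effect and uninduced yeast grown without galactose for full effect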
tim10-1 inh: tim10-1 yeast growth inhibition; inhibition, % at 20 µM; hit rate 2.2% among 330,000; S. cerevisiae tim10-1 ts strain growth, BacTiter-Glo, 24 h; AID 463190;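 active = inhibition of at least 40%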;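 note: mutant grown at 25 °C; 0% = DMSO wells with yeast and 100% = wells holding no yeast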
SKKanGAS inh: inhibitors of SKKanGAS S. pyogenes growth in kanamycin (SK-promoter or general growth effect); BacTiter-Glo, 6 h; inhibition, % at 7.5 µM; hit rate 1.3% among 300,000; AID 1662;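 active = mean replicate score, as percent of positive control median, at least 50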;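 note: strain carries kanamycin resistance gene driven by streptokinase promoter and grows in 40 µg/ml kanamycin; loss of luminescence reflects streptokinase promoter inhibition or plain growth inhibition; 0% = median of DMSO wells and 100% = positive control at its reference dose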
TIM10 conf: TIM10 yeast growth inhibition, confirmed; shares compounds with TIM10 inh; S. cerevisiae tim10 strain growth, BacTiter-Glo luminescence, 24 h; inhibition, % at 10 µM; hit rate 63% among 4,600; AID 463215;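 active = inhibition of yeast growth at or above a set limit in either of two replicates at 10 µM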;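 note: this counterscreen used the strain with wild-type TIM10; 0% = yeast with DMSO and 100% = medium wells lacking yeast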
Numbers without * were called inactive; · = not tested or not shown. Most compounds without a hit are left out; they make up all but 4.9% or so of the library.

SMILES	tim23-1 inh	NALP1 inh	TIM10 inh	NLRP3 yeast inh	tim10-1 inh	SKKanGAS inh	TIM10 conf
CSc1ccc(CN2CCN(S(=O)(=O)Cc3ccccc3)CC2)cc1	15	23	-8	39	6	0	·
COC(=O)c1ccc(NC(=S)N2CCN(Cc3ccc(Cl)cc3)CC2)cc1	39	14	49*	42	37	8	36*
CC1=C(C)CC(C(=O)NCc2ccccc2F)C(C(=O)O)C1 (configuration not stated)	7	-3	-1	19	6	2	·
COc1ccc(CNC(=S)N/N=C(\C)c2ccc(OC)cc2)cc1	-11	12	44*	7	34	38	44*
CC1Cc2nc(SCC(=O)NCC3CCCO3)n(C)c(=O)c2S1 (configuration not stated)	2	7	-9	5	-21	2	·
COc1ccc2oc(=O)c(-c3nnc(N)s3)cc2c1	36	24	62*	1	37	-4	60*
O=S(=O)(NCc1ccc2c(c1)OCO2)c1ccc2c(c1)oc1ccccc12	40	20	46*	11	30	-13	28*
COc1cccc(-c2sc3ccccc3c2-c2ccc(OCCN(C)C)cc2)c1	-1	·	50*	47	-8	·	52*
CCOC(=O)Cc1csc(NC(=O)c2ccc3c(c2)OCO3)n1	-12	0	43*	20	-20	-1	-3
CCOC(=O)Nc1cccc(OCC(=O)Nc2ccc3c(c2)CCC3)c1	29	·	49*	32	-25	·	3
CCOC(=O)CN1C=C(c2ccc3ccccc3n2)C(C[N+](=O)[O-])c2ccccc21 (configuration not stated)	30	-1	57*	21	28	1	62*
COc1ccc(O)c(-c2cc(-c3cccc(Br)c3)n[nH]2)c1	-52	7	53*	1	8	56*	62*
CCOc1ccc(NC(=O)c2ccccc2OCC(=O)c2ccccc2)cc1	11	1	45*	20	33	40	28
Cc1nc(Nc2ccc3c(c2)OCCO3)c2oc3ccccc3c2n1	38	17	40*	17	31	12	21
Cc1cc(C)c(C)c(S(=O)(=O)N2CCC(C(=O)OCC(=O)NC3CCS(=O)(=O)C3)CC2)c1C (configuration not stated)	12	·	6	8	9	·	·
CCCCCOC(=O)c1ccc(NC(=O)c2ccco2)cc1	29	7	41*	24	15	1	17
COC(=O)C1=C(C)N(c2ccccc2)/C(=C/c2cccs2)C1=O	35	21	51*	-13	32	-4	35*
O=C(/C=C/c1cccc(Br)c1)NCC1CCCCC1	22	35	41*	17	26	10	33*
COC(=O)c1c(C)[nH]c(C(=O)/C=C/c2ccccc2F)c1C	0	-3	12	26	-1	-2	·
CCN(CC)S(=O)(=O)c1ccc2c(c1)nc(-c1ccccn1)n2C	6	-8	-7	16	0	4	·
NC(=S)N/N=C/c1ccc2ccccc2c1	30	26	40*	22	24	-24	28
CC(C)(C)c1ccc(/C=N/NC(=S)NC2CCCCC2)cc1	37	9	96*	15	35	39	48*
C[C@H](CO)N1C[C@H](C)[C@@H](CN(C)Cc2ccncc2)Oc2c(NS(=O)(=O)c3cn(C)cn3)cccc2C1=O	-6	·	2	-5	-18	·	·
Cc1cc(C)nc(SCC(=O)c2ccc(F)cc2)n1	19	29	12	14	1	-4	·
CC(C)(C)C1(c2ccccc2)NC(=O)N(CC(=O)N2CCOCC2)C1=O (configuration not stated)	4	·	11	20	-12	-2	·
SMILES	tim23-1 inh	NALP1 inh	TIM10 inh	NLRP3 yeast inh	tim10-1 inh	SKKanGAS inh	TIM10 conf
CCc1noc(C)c1C(=O)NNC(=O)COc1ccc(C)c(C)c1	-3	·	-9	3	-8	-12	·
COCCN(C(=O)COC(=O)C1CCC(C(C)(C)C)CC1)c1c(N)n(Cc2ccccc2)c(=O)[nH]c1=O (configuration not stated)	1	·	5	31	11	0	·
O=C(COc1ccc2c(c1)OCO2)NC12CC3CC(CC(C3)C1)C2	38	-2	47*	31	31	9	33*
COc1ccccc1C(=O)Nc1ccc2c(c1)CN(Cc1cnc(C)s1)CC2	1	17	7	5	7	-1	·
CCN(CC)S(=O)(=O)c1cc(OC)c(C)cc1C	3	23	-19	35	-9	-2	·
O=C(NC1CCc2ccccc21)c1cc(COc2ccc(F)cc2Cl)on1 (configuration not stated)	15	1	68*	10	12	-6	-1
CC(=O)c1ccc(NC(=S)NCCc2cccc(Cl)c2)cc1	24	17	30	27	18	-2	·
O=C(Oc1ccc(OC(=O)c2ccco2)c(S(=O)(=O)c2ccc(Cl)cc2)c1)c1ccco1	32	20	49*	6	25	1	-6
Oc1ccccc1/C=N/n1c(COc2ccccc2)n[nH]c1=S	42	-23	13	25	37	-3	·
Cc1c(N2C(=O)/C(=C/c3ccccc3)SC2=S)c(=O)n(-c2ccccc2)n1C	10	9	7	13	28	3	·
CSc1nc(S(=O)(=O)c2ccc(C)cc2)c(Cl)s1	18	-31	-25	-51	18	7	·
CCOC(=O)c1sc(Nc2cccc(Cl)c2)nc1C	34	12	5	22	30	-12	·
Oc1ccc(NC(=S)N=Nc2c(O)[nH]c3ccccc23)cc1	6	-7	4	10	1	7	·
c1ccc2cc(CSCc3nc4ccccc4[nH]3)ccc2c1	48	47	53*	25	35	24	-6
S=C(NCc1ccccc1Cl)Nc1ccccc1Cl	38	-4	43*	10	28	9	38*
COc1ccc(S(=O)(=O)NCCCN2CCCC2=O)c(OC)c1	-1	0	-7	10	-6	4	·
COc1ccc(-c2nnc(-c3cccs3)o2)cc1OC	10	4	23	35	10	-7	·
COc1ccc(/C=C/C(=O)NCCc2c[nH]c3ccccc23)cc1OC	5	9	53*	23	-35	13	9
